Data from PubChem BioAssay AID1578 (Sanford-Burnham Center for Chemical Genomics, 2009).
Among all 290,000 compounds or so, about 3,000 (1%) were called active. No stated cut-off is given here; in the data, active means inhibition mostly above about 36% (no sharp cut-off); inactive means mostly below about 34%. For the sample, actives were picked, then their nearest neighbours and some compounds at random.

assay: NOD1 signaling inhibitors, primary screen, cell-based, luminescence, uHTS (AID 1578); settings: NOD1-driven NF-kB luciferase reporter cells, at 4 µM, hits give high values;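 further: HEK-293T reporter cells stimulated with the NOD1 agonist gamma-tri-DAP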

inhibition, inactive:
Cc1ccc([N+](=O)[O-])cc1NC(=O)CN(C1CCCCC1)S(=O)(=O)c1ccc(Cl)cc1 -5%
COCc1nnc(NC(=O)C2CCN(C(=O)c3ccco3)CC2)s1 -4%
COc1ccc(-c2noc(CCC(=O)NCCc3ccccc3)n2)cc1OC -7.8%
COc1ccc(CCNC(=O)c2cc3sccc3n2C)cc1OC 5.4%
CCOC(=O)CNC(=O)Cc1ccc(Cl)cc1 -9.2%
Cc1csc(=O)n1CC(=O)OCC(=O)Nc1cc(Cl)ccc1[N+](=O)[O-] -34.9%
CCN(CCn1cccn1)Cc1cn[nH]c1-c1cccc2ccccc12 -11.1%
CCOC(=O)c1cnc2ccc(C)cc2c1Nc1ccc(N2CCOCC2)cc1 -17.2%
COc1ccc(S(=O)(=O)N(C)c2ccc(C(=O)NC3CCCC3)cc2)cc1 -11.8%
CC1CN=C(N(C(=O)Nc2ccccc2)c2ccc(F)cc2)S1 (stereo unspecified) 1.6%
CC(=O)c1ccc(N2CCN(C(=O)CN(C)S(=O)(=O)c3cnc[nH]3)CC2)cc1 -22.7%
Cc1cc(C)cc(C(=O)NCC(=O)NCc2ccc(S(N)(=O)=O)cc2)c1 -5.1%
O=c1cc(C(F)(F)F)[nH]c2c(OC(F)(F)F)cccc12 15.5%
NC(=O)c1c(NC(=O)C(=O)NCCCN2CCOCC2)sc2c1CCCC2 6%
CN(C)c1ccc(/C=N/Nc2nncc3ccccc23)cc1 15%
CN1CCN(C(=S)SCC(=O)Nc2nc(-c3ccccc3)c(-c3ccccc3)o2)CC1 -3.5%
CC(=O)c1c(O)c2ccccc2n(C)c1=O -26%
CCOc1ccc(C(=O)Nc2nnc(S(=O)(=O)Nc3ccccc3C)s2)cc1 -17.1%
CCOc1cc(Br)cc(C(c2c(C(=O)O)[nH]c3ccccc23)c2c(C(=O)O)[nH]c3ccccc23)c1O 18%
CCOc1ccc(/C=N/n2c(C)nc3ccccc3c2=O)cc1 -12.3%
CC(C(=O)OCC(=O)c1cccc([N+](=O)[O-])c1)N1C(=O)C2C3CCC(C3)C2C1=O (stereo unspecified) -8.4%
O=C(Nc1ccc(Br)c(C(F)(F)F)c1)c1ccccc1 7.5%
O=C(CCN1C(=O)/C(=C/c2ccc3c(c2)OCO3)SC1=S)Nc1ccccc1 -5.3%
Nc1nnc(/C=C/c2ccccc2)s1 -41.9%
O=C(CSc1ncccc1C(=O)O)NC1CCCCC1 -47.1%
c1ccc(-c2noc(-c3ccno3)n2)nc1 -2.2%
CCOc1ccc(NS(=O)(=O)c2ccc(C(=O)N(CC)CC(=O)NCc3cccs3)cc2)cc1 -1.7%
C=CCC(c1ccccc1F)N(CCN1CCOCC1)C(=O)Nc1cccc(Cl)c1 (stereo unspecified) 7.7%
COc1ccccc1OCCCCN1CCC(C)CC1 -6.9%
CCCCNC(=O)N1CCN(c2ccccc2OC)CC1 -17.5%
CC(C)NC(=O)C(=O)NCCN1CCN(C(=O)c2ccc(C(C)(C)C)cc2)CC1 -31.9%
Cc1noc(NC(=O)c2cccc(C(F)(F)F)c2)c1Cl -5.6%
O=C(O)c1cc(C(F)(F)F)nc2c(C(F)(F)F)cccc12 -18.1%
CCCCn1c2c(c(=N)c3ccccc31)CCC2 -6.7%
CCOc1ccc(NC(=S)NC(C)c2cccs2)cc1 (stereo unspecified) -21.7%
CC(C)c1cc(C(=O)O)on1 -10.1%
O=S(=O)(Nc1nc(-c2ccccc2)cs1)c1cc(Cl)ccc1Cl 40.9%
Cc1ccc2cc(CCNC(=O)c3cccc([N+](=O)[O-])c3)c(=O)[nH]c2c1 26.4%
CN(C)S(=O)(=O)Oc1ccccc1C(=O)Nc1cccc(C(F)(F)F)c1 -19.2%
Cc1ccc(CC(=O)NCc2ccc(Cl)cc2)cc1 -57.8%
CCN(CC)S(=O)(=O)c1cccc(N=Nc2sc(N)nc2C)c1 1.1%
O=C(Cn1ncc(Cl)c(Cl)c1=O)N1CCOCC1 6.8%
CC(C)OC(=O)c1ccc(COC(=O)c2cccc(-c3nnc(-c4ccccc4)o3)c2)cc1 -13%
COCCn1c(C)cc(C2=NNC(=Nc3ccc(OC)cc3)SC2)c1C -3.2%
Cc1cc(C)cc(C(=O)N2CCN=C2SCc2ccc([N+](=O)[O-])cc2)c1 41%
Cc1ccc(N(Cc2cc3ccc(C)cc3[nH]c2=O)C(=O)c2ccco2)cc1 -4%
CCNC(=O)COC(=O)c1cc(-c2ccccc2)nn1-c1ccccc1 -16.6%
COc1ccc(C(=O)NNC(=O)Nc2ccc(C)cc2)cc1 -1.6%
Cc1ccc(CNC(=O)C2CCCN(c3cnccn3)C2)cc1 (stereo unspecified) -5.5%
O=C(Nc1ccncc1)c1cccs1 37.2%
N#C/C(=C\c1ccc(F)c(Cl)c1)S(=O)(=O)c1ccccn1 0.3%
COc1ccc(C(CC(=O)O)NC(=O)C2CCCCC2)cc1 (stereo unspecified) 19.1%
O=C(NCc1cccnc1)c1ccc(-c2cc(Cl)ccc2Cl)o1 42.3%
Cc1ccc(NS(=O)(=O)c2cc(NC(=O)c3cc(=O)[nH]c(=O)[nH]3)ccc2Cl)c(C)c1 12.4%
COc1cc(/C=C/C(=O)N2CCOCC2)ccc1OCc1ccccc1 -102%
COc1cccc2c1-c1c(O)cccc1C2=O -18.2%
CCOC(=O)Cc1c(C)nc2c(-c3ccccc3)c[nH]n2c1=O -6.6%
Cc1cc(Cl)c(S(=O)(=O)N2CCCC2)cc1OCC(=O)NC1CCCCC1 28.5%
O=C(CSC1=NC(=O)C(Cc2ccccc2)C(=O)N1)NC1CCCCC1 (stereo unspecified) -8.3%
COc1ccc(S(=O)(=O)Nc2nc3ccccc3nc2Nc2ccc3c(c2)OCO3)cc1 7%

inhibition, active:
CCCCCCCN1C2=NCCN2c2ccccc21 35.9%
COc1ccc(-c2cc(=O)oc3cc(OC(=O)C4CCCCC4)ccc23)cc1 87.8%
N#C/C(=C(/O)c1ccc(F)cc1)c1nc2ccccc2s1 61.2%
O=S(=O)(c1ccccc1)N1CCC2(CC1)CO2 75.5%
O=C1NN(c2ccccc2)C(=O)/C1=C\c1cccn1-c1ccc(Cl)c([N+](=O)[O-])c1 86.9%
CCCCCCN1C=CC(=C2C(=O)c3ccccc3C2=O)C=C1 80.8%
